Assay results taken from the supplement of paper PMC6522484.
± gives the standard deviation of the averaged measurements.

What follows are compounds tested on SW480 (assay: cell viability (CellTiter-Glo) relative to plate median (fraction of plate median); higher = more viable cells). Details: 5 µM; treatment time 24 h; reporter: 7TFP.
In short: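 After seeding in 384-well plates, colorectal cancer cell lines carrying stable lentiviral TCF/Wnt firefly luciferase reporters (7TFP or TCF4/Wnt) were left 24 h. Library compounds were then added at a final 5 µM for 24 h. A Tecan F500 reader measured firefly luciferase or CellTiterGlo luminescence on parallel plates, with each well normalised to the plate median by webcellHTS2 (additive, no log transformation), and two independent replicates averaged.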

Question: `C=C1C2CCC3(C)C(c4ccoc4)OC(=O)CC13OC1CC(OC(C)=O)C(C)(C)C(CC(=O)OC)C12C` (stereo not drawn) [3beta-ACETOXYDEOXYANGOLENSIC ACID, METHYL ESTER] was tested. Which cell viability did it give?
Answer: Its cell viability is 0.995 ± 0.05.

Question: For `CC1(C)C=CC(=O)[C@@]2(C)C1CC(=O)[C@]1(C)C2CC[C@@]2(C)[C@H](c3ccoc3)OC(=O)C3OC321` (stereo not given in full), which cell viability is on record?
Answer: Its cell viability is 0.998 ± 0.018.

Question: With `N[C@@H](Cc1cc(I)c(Oc2cc(I)c(O)c(I)c2)c(I)c1)C(=O)O` as the compound, how does the cell viability read?
Answer: The cell viability was 0.978 ± 0.018.

Question: How did the cell viability turn out when `COc1ccc2ccc(=O)oc2c1` was run?
Answer: Its cell viability is 0.97 ± 0.0071.

Question: Which cell viability does the source give for `O=C1c2c(O)cccc2C([C@@H]2O[C@H](CO)[C@@H](O)[C@H](O)[C@H]2O)c2cc(CO)cc(O)c21` (stereo not given in full) here?
Answer: The cell viability was 1.015 ± 0.0071.

Question: `OC[C@@H](O)[C@@H](O[C@@H]1O[C@H](CO)[C@@H](O)[C@H](O)[C@H]1O)[C@H](O)[C@@H](O)CO` was tested. Which cell viability did it give?
Answer: The cell viability was 1.01 ± 0.03.

Question: With `CC(=O)C12OC(C)(c3ccccc3)OC1CC1C3CCC4=CC(=O)CCC4(C)C3CCC12C` (stereo not given) as the compound, how does the cell viability read?
Answer: The cell viability was 0.976 ± 0.035.

Question: For `CC1(C)CC[C@]2(C(=O)O)CC[C@]3(C)C(=CC[C@@H]4[C@@]5(C)CC[C@H](O)C(C)(C)[C@@H]5[C@H](O)C[C@]43C)[C@@H]2C1`, which cell viability is on record?
Answer: The cell viability was 0.992 ± 0.026.

Question: How did the cell viability turn out when `CCOC(=O)[C@H](CCc1ccccc1)N[C@@H](C)C(=O)N1[C@H](C(=O)O)C[C@H]2CCCC[C@@H]21` was run?
Answer: The cell viability was 0.98 ± 0.026.

Question: `CC(=O)O[C@H]1CC[C@]2(C)C3=C(CC[C@H]2C1(C)C)[C@]1(C)CC[C@H]([C@H](C)CCC=C(C)C)[C@@]1(C)CC3` was tested. Which cell viability did it give?
Answer: The cell viability was 0.953 ± 0.034.

Question: For `COc1ccc2c(=O)c(-c3cc4c(cc3OC)OCO4)coc2c1`, which cell viability is on record?
Answer: The cell viability was 1.04 ± 0.035.

Question: `OCC(S)CS` (stereo not given) was tested. Which cell viability did it give?
Answer: Its cell viability is 0.944 ± 0.032.

Question: `COc1ccc([C@@H]2CC(=O)c3c(O)cc(O)cc3O2)cc1O` was tested. Which cell viability did it give?
Answer: The cell viability was 0.9885 ± 0.0092.

Question: With `O=c1cc(-c2ccccc2)oc2c(O)c(O)ccc12` as the compound, how does the cell viability read?
Answer: Its cell viability is 0.98 ± 0.015.

Question: Which cell viability does the source give for `CC(=O)S[C@@H]1CC2=CC(=O)CC[C@]2(C)[C@H]2CC[C@@]3(C)[C@@H](CC[C@@]34CCC(=O)O4)[C@H]12` here?
Answer: Its cell viability is 1.06 ± 0.064.

Question: For `OCc1c[nH]c2ccccc12`, which cell viability is on record?
Answer: Its cell viability is 0.948 ± 0.042.

Question: With `O=C(O)c1cc2ccccc2[nH]1` as the compound, how does the cell viability read?
Answer: Its cell viability is 1.04 ± 0.028.

Question: With `CC1(C)O[C@@H]2C[C@H]3[C@@H]4C[C@H](F)C5=CC(=O)C=C[C@]5(C)[C@H]4[C@@H](O)C[C@]3(C)[C@]2(C(=O)CO)O1` as the compound, how does the cell viability read?
Answer: Its cell viability is 0.978 ± 0.0042.

Question: Which cell viability does the source give for `COC(=O)[C@H]1[C@H]2C[C@H]3c4[nH]c5ccccc5c4CCN3C[C@@H]2CC[C@@H]1O` here?
Answer: The cell viability was 1.06 ± 0.014.

Question: Which cell viability does the source give for `CC[n+]1c(-c2ccccc2)c2cc(N)ccc2c2ccc(N)cc21` here?
Answer: Its cell viability is 1.22.

Question: `CN(C)CCN(Cc1cccs1)c1ccccn1` was tested. Which cell viability did it give?
Answer: The cell viability was 1 ± 0.015.

Question: `CCc1nc(N)nc(N)c1-c1ccc(Cl)cc1` was tested. Which cell viability did it give?
Answer: Its cell viability is 1.02 ± 0.021.

Question: Which cell viability does the source give for `CC(=O)Nc1ccc(O)cc1` here?
Answer: Its cell viability is 0.996 ± 0.02.

Question: For `COc1ccc(C(=O)CC(=O)c2ccc(C(C)(C)C)cc2)cc1`, which cell viability is on record?
Answer: The cell viability was 1.01 ± 0.021.

Question: For `COc1cccc(/C=C/C(=O)O)c1C(C)C`, which cell viability is on record?
Answer: Its cell viability is 1 ± 0.041.

Question: `CC[C@H]1OC(=O)C[C@@H](O)[C@H](C)[C@@H](O[C@@H]2O[C@H](C)[C@@H](O)[C@H](N(C)C)[C@H]2O)[C@@H](CCN2C[C@H](C)C[C@H](C)C2)C[C@@H](C)C(=O)/C=C/C(C)=C/[C@@H]1CO[C@@H]1O[C@H](C)[C@@H](O)[C@@H](OC)[C@H]1OC` was tested. Which cell viability did it give?
Answer: The cell viability was 0.972 ± 0.021.

Question: With `CN1[C@@H]2CC[C@H]1C[C@@H](OC(c1ccccc1)c1ccccc1)C2` as the compound, how does the cell viability read?
Answer: Its cell viability is 1.05 ± 0.05.

Question: With `CC(=O)C[C@@H]1C[C@H](O)c2c(O)cccc2C1=O` [Bhimanone] as the compound, how does the cell viability read?
Answer: The cell viability was 1.05 ± 0.14.

Question: `O=c1c(-c2ccc(O)cc2)coc2cc(O)cc(O)c12` was tested. Which cell viability did it give?
Answer: The cell viability was 1.06 ± 0.021.

Question: How did the cell viability turn out when `Cc1c(N(C)C)c(=O)n(-c2ccccc2)n1C` was run?
Answer: Its cell viability is 0.991 ± 0.069.

Question: For `CC1=CC2C(C(C)C)CCC(C)(O)C2CC1` (stereo not given), which cell viability is on record?
Answer: The cell viability was 0.969 ± 0.013.

Question: With `CCN(CC)CCOC(=O)C(Cc1cccc2ccccc12)CC1CCCO1` (stereo not given) as the compound, how does the cell viability read?
Answer: Its cell viability is 1.02 ± 0.033.

Question: Which cell viability does the source give for `COC(=O)C1=CO[C@@H](O[C@@H]2O[C@H](CO)[C@@H](O)[C@H](O)[C@H]2O)[C@@H]2[C@@H](C)[C@@H](O)C[C@H]12` here?
Answer: Its cell viability is 1.06 ± 0.035.

Question: With `CN(C)CCC=C1c2ccccc2COc2ccccc21` as the compound, how does the cell viability read?
Answer: The cell viability was 0.949 ± 0.032.

Question: Which cell viability does the source give for `COC(=O)C[C@H]1C(C)(C)[C@@H](OC(C)=O)[C@@H]2CC3C4CC(=O)O[C@@H](c5ccoc5)[C@]4(C)CCC3[C@@]1(C)C2=O` (stereo not given in full) here?
Answer: The cell viability was 1.015 ± 0.0071.

Question: `NS(=O)(=O)c1cc2c(cc1C(F)(F)F)NC(Cc1ccccc1)NS2(=O)=O` (stereo not given) was tested. Which cell viability did it give?
Answer: Its cell viability is 0.9875 ± 0.0035.

Question: For `Oc1ccc(Cl)c2cccnc12`, which cell viability is on record?
Answer: The cell viability was 1.02 ± 0.021.

Question: `C#C[C@]1(OC(C)=O)CC[C@H]2[C@@H]3CCC4=CC(=O)CC[C@@H]4[C@H]3CC[C@@]21C` was tested. Which cell viability did it give?
Answer: The cell viability was 0.973 ± 0.052.

Question: Which cell viability does the source give for `CCCc1ncc(C[n+]2ccccc2C)c(N)n1` here?
Answer: The cell viability was 0.972 ± 0.0028.

Question: `CC1(C)[C@@H](O)CC[C@]2(C)[C@H]3C(=O)C=C4[C@@H]5C[C@@](C)(C(=O)O)CC[C@]5(C)CC[C@@]4(C)[C@]3(C)CC[C@@H]12` was tested. Which cell viability did it give?
Answer: The cell viability was 1.05 ± 0.057.
